# Reference: article PMC5540273 (PLoS ONE, 2017)
# Read-outs that look alike come from different tables or passages of the source.
# How the values were obtained:
# LTK = settings: n = 1
# LYN = settings: concentration: 1 μM, replicates: in singlicate; n = 1
# LZK = system: T1, LZK; settings: concentration: 1 μM, replicates: in singlicate; n = 1
# T1 construct: gene MAP3K13
# MAK = settings: concentration: 1 μM, replicates: in singlicate; n = 1
# MAP3K15 = settings: concentration: 1 μM, replicates: in singlicate; n = 1
# MAP3K1 = settings: concentration: 1 μM, replicates: in singlicate; n = 1
# MAP3K2 = settings: concentration: 1 μM, replicates: in singlicate; n = 1
# MAP3K3 = settings: concentration: 1 μM, replicates: in singlicate; n = 1
# MAP3K4 = settings: concentration: 1 μM, replicates: in singlicate; n = 1
# MAP4K2 = settings: concentration: 1 μM, replicates: in singlicate; n = 1
# MAP4K3 = settings: concentration: 1 μM, replicates: in singlicate; n = 1
# MAP4K4 = settings: concentration: 1 μM, replicates: in singlicate; n = 1
# MAP4K5 = settings: concentration: 1 μM, replicates: in singlicate; n = 1
# MAPKAPK2 = settings: concentration: 1 μM, replicates: in singlicate; n = 1
# MAPKAPK5 = settings: concentration: 1 μM, replicates: in singlicate; n = 1
# MARK1 = settings: concentration: 1 μM, replicates: in singlicate; n = 1
# MARK2 = settings: concentration: 1 μM, replicates: in singlicate; n = 1
# MARK3 = settings: concentration: 1 μM, replicates: in singlicate; n = 1
# MARK4 = settings: concentration: 1 μM, replicates: in singlicate; n = 1
# MAST1 = settings: concentration: 1 μM, replicates: in singlicate; n = 1
# [1] = concentration: 1 μM, replicates: in singlicate
# 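Note: KINOMEscan kinase panel screen.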
smiles,measurement,setting,value
O=c1cc(N2CCOCC2)nc2n(Cc3cccc(Cl)c3Cl)c(C3CC3)nn12 [GSK2358994],%Inh,LTK; 1 µM,0%
same,%Inh,LYN,0%
same,%Inh,LZK,0%
same,%Inh,MAK,0%
same,%Inh,MAP3K15,0%
same,%Inh,MAP3K1,14%
same,%Inh,MAP3K2,0%
same,%Inh,MAP3K3,0%
same,%Inh,MAP3K4,19%
same,%Inh,MAP4K2,11%
same,%Inh,MAP4K3,0%
same,%Inh,MAP4K4,0%
same,%Inh,MAP4K5,0%
same,%Inh,MAPKAPK2,1%
same,%Inh,MAPKAPK5,0%
same,%Inh,MARK1,0%
same,%Inh,MARK2,0%
same,%Inh,MARK3,0%
same,%Inh,MARK4,4%
same,%Inh,MAST1,4%
O=C1Cc2cc(Nc3nc(NCc4cccc(S(=O)(=O)C(F)(F)F)c4)ncc3C(F)(F)F)ccc2N1,%Inh,LTK; [1],6%
same,%Inh,LYN,0%
same,%Inh,LZK,25%
same,%Inh,MAK,15%
same,%Inh,MAP3K15,21%
same,%Inh,MAP3K1,2%
same,%Inh,MAP3K2,12%
same,%Inh,MAP3K3,0%
same,%Inh,MAP3K4,6%
same,%Inh,MAP4K2,0%
same,%Inh,MAP4K3,13%
same,%Inh,MAP4K4,0%
same,%Inh,MAP4K5,0%
same,%Inh,MAPKAPK2,4%
same,%Inh,MAPKAPK5,30%
same,%Inh,MARK1,5%
same,%Inh,MARK2,0%
same,%Inh,MARK3,19%
same,%Inh,MARK4,6%
same,%Inh,MAST1,0%
O=C(NCCCN1CCOCC1)c1cccc(Nc2nccc(Nc3ccc(Oc4ccccc4)cc3)n2)c1 [GW663929],%Inh,LTK; [1],0%
same,%Inh,LYN,72%
same,%Inh,LZK,28%
same,%Inh,MAK,36%
same,%Inh,MAP3K15,0%
same,%Inh,MAP3K1,0%
same,%Inh,MAP3K2,0%
same,%Inh,MAP3K3,0%
same,%Inh,MAP3K4,0%
same,%Inh,MAP4K2,13%
same,%Inh,MAP4K3,0%
same,%Inh,MAP4K4,6%
same,%Inh,MAP4K5,0%
same,%Inh,MAPKAPK2,0%
same,%Inh,MAPKAPK5,0%
same,%Inh,MARK1,0%
same,%Inh,MARK2,19%
same,%Inh,MARK3,8%
same,%Inh,MARK4,0%
same,%Inh,MAST1,0%
CCc1ccnc(/C=C/c2n[nH]c3cc(Sc4ccccc4C(=O)NC)ccc23)c1,%Inh,LTK; [1],6%
same,%Inh,LYN,23%
same,%Inh,LZK,17%
same,%Inh,MAK,20%
same,%Inh,MAP3K15,0%
same,%Inh,MAP3K1,12%
same,%Inh,MAP3K2,17%
same,%Inh,MAP3K3,6%
same,%Inh,MAP3K4,4%
same,%Inh,MAP4K2,9%
same,%Inh,MAP4K3,0%
same,%Inh,MAP4K4,0%
same,%Inh,MAP4K5,3%
same,%Inh,MAPKAPK2,0%
same,%Inh,MAPKAPK5,0%
same,%Inh,MARK1,27%
same,%Inh,MARK2,4%
same,%Inh,MARK3,3%
same,%Inh,MARK4,21%
same,%Inh,MAST1,0%
Nc1nccc(-c2c(-c3ccc(F)cc3)ncn2C2CCN(CC(F)(F)F)CC2)n1 [SB-236560],%Inh,LTK; [1],100%
same,%Inh,LYN,13%
same,%Inh,LZK,7%
same,%Inh,MAK,29%
same,%Inh,MAP3K15,0%
same,%Inh,MAP3K1,0%
same,%Inh,MAP3K2,0%
same,%Inh,MAP3K3,0%
same,%Inh,MAP3K4,0%
same,%Inh,MAP4K2,0%
same,%Inh,MAP4K3,0%
same,%Inh,MAP4K4,0%
same,%Inh,MAP4K5,0%
same,%Inh,MAPKAPK2,0%
same,%Inh,MAPKAPK5,0%
same,%Inh,MARK1,0%
same,%Inh,MARK2,0%
same,%Inh,MARK3,0%
same,%Inh,MARK4,4%
same,%Inh,MAST1,40%
COc1ccc(S(=O)(=O)NC2CCN(c3cc(C)nc(Nc4cccc(C#N)c4)n3)CC2)cc1.O=C(O)C(F)(F)F [GSK1653539],%Inh,LTK; [1],0%
same,%Inh,LYN,0%
same,%Inh,LZK,26%
same,%Inh,MAK,19%
same,%Inh,MAP3K15,0%
same,%Inh,MAP3K1,3%
same,%Inh,MAP3K2,0%
same,%Inh,MAP3K3,0%
same,%Inh,MAP3K4,24%
same,%Inh,MAP4K2,0%
same,%Inh,MAP4K3,0%
same,%Inh,MAP4K4,0%
same,%Inh,MAP4K5,0%
same,%Inh,MAPKAPK2,0%
same,%Inh,MAPKAPK5,0%
same,%Inh,MARK1,0%
same,%Inh,MARK2,12%
same,%Inh,MARK3,0%
same,%Inh,MARK4,0%
same,%Inh,MAST1,0%
NS(=O)(=O)CCc1cccc(Nc2nccc(-c3c(-c4cccc(NC(=O)c5c(F)cccc5F)c4)nn4ccccc34)n2)c1 [GSK336735],%Inh,LTK; [1],39%
same,%Inh,LYN,97.8%
same,%Inh,LZK,0%
same,%Inh,MAK,22%
same,%Inh,MAP3K15,5%
same,%Inh,MAP3K1,13%
same,%Inh,MAP3K2,88%
same,%Inh,MAP3K3,79%
same,%Inh,MAP3K4,76%
same,%Inh,MAP4K2,0%
same,%Inh,MAP4K3,65%
same,%Inh,MAP4K4,76%
same,%Inh,MAP4K5,95.8%
same,%Inh,MAPKAPK2,23%
same,%Inh,MAPKAPK5,0%
same,%Inh,MARK1,13%
same,%Inh,MARK2,0%
same,%Inh,MARK3,6%
same,%Inh,MARK4,26%
same,%Inh,MAST1,0%
COc1cc2c(cc1OCCN1CCN(C)CC1)ncc1c3ccc(C#N)cc3[nH]c21,%Inh,LTK; [1],0%
same,%Inh,LYN,19%
same,%Inh,LZK,11%
same,%Inh,MAK,21%
same,%Inh,MAP3K15,61%
same,%Inh,MAP3K1,0%
same,%Inh,MAP3K2,0%
same,%Inh,MAP3K3,0%
same,%Inh,MAP3K4,0%
same,%Inh,MAP4K2,54%
same,%Inh,MAP4K3,12%
same,%Inh,MAP4K4,59%
same,%Inh,MAP4K5,22%
same,%Inh,MAPKAPK2,0%
same,%Inh,MAPKAPK5,0%
same,%Inh,MARK1,7%
same,%Inh,MARK2,29%
same,%Inh,MARK3,0%
same,%Inh,MARK4,0%
same,%Inh,MAST1,97.2%
Cl.Oc1cccc(Nc2ccnc3cc(-c4ccncc4)ccc23)c1 [GW494601],%Inh,LTK; [1],69%
same,%Inh,LYN,86%
same,%Inh,LZK,36%
same,%Inh,MAK,61%
same,%Inh,MAP3K15,0%
same,%Inh,MAP3K1,1%
same,%Inh,MAP3K2,76%
same,%Inh,MAP3K3,70%
same,%Inh,MAP3K4,0%
same,%Inh,MAP4K2,88%
same,%Inh,MAP4K3,0%
same,%Inh,MAP4K4,47%
same,%Inh,MAP4K5,20%
same,%Inh,MAPKAPK2,0%
same,%Inh,MAPKAPK5,0%
same,%Inh,MARK1,6%
same,%Inh,MARK2,0%
same,%Inh,MARK3,0%
same,%Inh,MARK4,10%
same,%Inh,MAST1,51%
NCC(NC(=O)c1cc(-c2cn[nH]c2)c(-c2ccnc3[nH]ccc23)s1)c1ccccc1.O=C(O)C(F)(F)F.O=C(O)C(F)(F)F (centres unmarked) [GSK1325775],%Inh,LTK; [1],0%
same,%Inh,LYN,0%
same,%Inh,LZK,0%
same,%Inh,MAK,16%
same,%Inh,MAP3K15,21%
same,%Inh,MAP3K1,12%
same,%Inh,MAP3K2,8%
same,%Inh,MAP3K3,0%
same,%Inh,MAP3K4,20%
same,%Inh,MAP4K2,84%
same,%Inh,MAP4K3,6%
same,%Inh,MAP4K4,31%
same,%Inh,MAP4K5,25%
same,%Inh,MAPKAPK2,0%
same,%Inh,MAPKAPK5,0%
same,%Inh,MARK1,0%
same,%Inh,MARK2,25%
same,%Inh,MARK3,0%
same,%Inh,MARK4,0%
same,%Inh,MAST1,0%
